# Experiments:
# YSK1 = tested on: T1, YSK1; conditions: Compound Concentration (nM):1000
# T1 construct: gene STK25
# YSK4 = tested on: T2, YSK4; conditions: Compound Concentration (nM):1000
# T2 construct: gene MAP3K19
# ZAK = conditions: Compound Concentration (nM):1000
# ZAP70 = conditions: Compound Concentration (nM):1000
# p38-alpha = tested on: T3, p38-alpha; conditions: Compound Concentration (nM):1000
# T3 construct: gene MAPK14
# p38-beta = tested on: T4, p38-beta; conditions: Compound Concentration (nM):1000
# T4 construct: gene MAPK11
# p38-delta = tested on: T5, p38-delta; conditions: Compound Concentration (nM):1000
# T5 construct: gene MAPK13
# p38-gamma = tested on: T6, p38-gamma; conditions: Compound Concentration (nM):1000
# T6 construct: gene MAPK12
# 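Throughout, for Percent Control: KINOMEscan scanMAX binding as percent activity remaining versus control; lower means stronger binding.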
smiles,measurement,setting,value
NS(=O)(=O)c1ccc(N/N=C2\C(=O)Nc3ccc(C(=O)NCc4ccncc4)cc32)cc1 [GW300657X],Percent Control,YSK1,76%
same,Percent Control,YSK4,2.4%
same,Percent Control,ZAK,100%
same,Percent Control,ZAP70,85%
same,Percent Control,p38-alpha,100%
same,Percent Control,p38-beta,100%
same,Percent Control,p38-delta,100%
same,Percent Control,p38-gamma,42%
CN1CCN(C(=O)c2ccc(NC(=O)Nc3ccc(N(C)c4ccnc(Nc5ccc(CS(C)(=O)=O)cc5)n4)cc3)cc2)CC1.Cl [GW830263A],Percent Control,YSK1,83%
same,Percent Control,YSK4,0%
same,Percent Control,ZAK,86%
same,Percent Control,ZAP70,65%
same,Percent Control,p38-alpha,83%
same,Percent Control,p38-beta,100%
same,Percent Control,p38-delta,100%
same,Percent Control,p38-gamma,100%
Cn1ccc2ncnc(Oc3ccc(Nc4nc5ccccc5[nH]4)cc3)c21 [TPKI-72],Kinases covered,AURKB,AURKB
O=C(NCCO)c1cccc(-c2cc(Nc3ccc(OC(F)(F)F)cc3)ncn2)c1 [GNF-5],Kinases covered,ABL1,ABL1
COc1ccc(COc2ccc(Cc3cnc(N)nc3N)cc2OC)cc1 [GW632580X],Percent Control,YSK1,100%
same,Percent Control,YSK4,91%
same,Percent Control,ZAK,87%
same,Percent Control,ZAP70,97%
same,Percent Control,p38-alpha,100%
same,Percent Control,p38-beta,100%
same,Percent Control,p38-delta,85%
same,Percent Control,p38-gamma,89%
CNCc1ccc(-c2cc(-c3nc(-c4ccc(S(=O)(=O)C(C)C)cc4)cnc3N)on2)cc1 [VE-822],Kinases covered,ATM,ATM
same,Kinases covered,ATR,ATR
CCc1ccc(Oc2nccc(-c3c(-c4ccc(F)cc4)ncn3C3CCNCC3)n2)cc1 [SB-242719],Percent Control,YSK1,100%
same,Percent Control,YSK4,94%
same,Percent Control,ZAK,84%
same,Percent Control,ZAP70,98%
same,Percent Control,p38-alpha,0.1%
same,Percent Control,p38-beta,3%
same,Percent Control,p38-delta,100%
same,Percent Control,p38-gamma,100%
Cc1cccc(-c2cc(Nc3ccncc3)c3ccccc3n2)n1 [GSK223675],Kinases covered,ACVR1B,ACVR1B
CCn1c(-c2nonc2N)nc2c(C#CC(C)(C)O)nc(OCCNC)cc21.Cl [GSK949675],Percent Control,YSK1,89%
same,Percent Control,YSK4,0%
same,Percent Control,ZAK,100%
same,Percent Control,ZAP70,100%
same,Percent Control,p38-alpha,100%
same,Percent Control,p38-beta,94%
same,Percent Control,p38-delta,100%
same,Percent Control,p38-gamma,84%
same,Kinases covered,AKT1,AKT1
same,Kinases covered,AKT2,AKT2
COc1cccc(-c2c[nH]c3c(N/N=C/c4ccncc4)ncnc23)c1 [GW814408X],Percent Control,YSK1,65%
same,Percent Control,YSK4,0.7%
same,Percent Control,ZAK,17%
same,Percent Control,ZAP70,89%
same,Percent Control,p38-alpha,100%
same,Percent Control,p38-beta,100%
same,Percent Control,p38-delta,100%
same,Percent Control,p38-gamma,100%
CS(=O)(=O)c1ccc(-c2cnc(N)c(C(=O)Nc3ccccc3)n2)cc1 [VE-821],Kinases covered,ATR,ATR
CC1=C(C(=O)Nc2ccc3[nH]ncc3c2)C(c2ccc3ccccc3c2)CC(=O)N1 (stereo not shown) [GSK270822A],Percent Control,YSK1,68%
same,Percent Control,YSK4,75%
same,Percent Control,ZAK,92%
same,Percent Control,ZAP70,99%
same,Percent Control,p38-alpha,100%
same,Percent Control,p38-beta,100%
same,Percent Control,p38-delta,94%
same,Percent Control,p38-gamma,100%
CCn1cc(-c2ccnc3[nH]c(-c4cccc(CN(C)C)c4)cc23)c(-c2ccc(NC(=O)N(C)C)cc2)n1 [GSK1070916],Kinases covered,AURKB,AURKB
CN(C)c1cc2c(Nc3ccc4c(cnn4Cc4ccccc4)c3)ncnc2cn1 [GW282974X],Percent Control,YSK1,83%
same,Percent Control,YSK4,90%
same,Percent Control,ZAK,90%
same,Percent Control,ZAP70,83%
same,Percent Control,p38-alpha,100%
same,Percent Control,p38-beta,100%
same,Percent Control,p38-delta,99%
same,Percent Control,p38-gamma,100%
CNS(=O)(=O)c1ccc(N(C)C)c(Nc2ncnc3cc(OC)c(OC)cc23)c1 [GSK114],Kinases covered,ACK1,ACK1
COc1cc2ncnc(Nc3ccc4c(cnn4Cc4ccccc4)c3)c2cc1OC.Cl [GW282449A],Percent Control,YSK1,89%
same,Percent Control,YSK4,98%
same,Percent Control,ZAK,100%
same,Percent Control,ZAP70,100%
same,Percent Control,p38-alpha,100%
same,Percent Control,p38-beta,100%
same,Percent Control,p38-delta,100%
same,Percent Control,p38-gamma,100%
COc1ccccc1-c1cc(/C=C2\C(=O)Nc3ncc(Br)cc32)cc(Br)c1O [GW442130X],Percent Control,YSK1,99%
same,Percent Control,YSK4,98%
same,Percent Control,ZAK,100%
same,Percent Control,ZAP70,100%
same,Percent Control,p38-alpha,100%
same,Percent Control,p38-beta,92%
same,Percent Control,p38-delta,67%
same,Percent Control,p38-gamma,57%
same,Kinases covered,AURKA,AURKA
C/C(Nc1ccc(S(N)(=O)=O)cc1)=C1/C(=O)Nc2ccccc21 [GW335962X],Percent Control,YSK1,55%
same,Percent Control,YSK4,14%
same,Percent Control,ZAK,100%
same,Percent Control,ZAP70,94%
same,Percent Control,p38-alpha,100%
same,Percent Control,p38-beta,100%
same,Percent Control,p38-delta,100%
same,Percent Control,p38-gamma,73%
Cc1cccc(-c2nc(Nc3ccncc3)c3ccccc3n2)n1 [GW855857],Kinases covered,ACVR1B,ACVR1B
CN1C(=O)c2ccccc2N(C)c2nc(Nc3cnn(C4CCNCC4)c3)ncc21 [XMD-17-51],Kinases covered,ABL1,ABL1
same,Kinases covered,AURKA,AURKA
COc1ccc2[nH]c3c4[nH]c5ccc(OC)cc5c4c4c(c3c2c1)C(=O)NC4=O [GW296115X],Percent Control,YSK1,89%
same,Percent Control,YSK4,0%
same,Percent Control,ZAK,100%
same,Percent Control,ZAP70,76%
same,Percent Control,p38-alpha,87%
same,Percent Control,p38-beta,100%
same,Percent Control,p38-delta,86%
same,Percent Control,p38-gamma,70%
COc1cc(-c2cncc(-c3cnn(C4CCNCC4)c3)c2)cc(OC)c1OC [K05908],Kinases covered,ACVR1B,ACVR1B
same,Kinases covered,ACVR1,ACVR1
same,Kinases covered,ACVRL1,ACVRL1
CNC(=O)c1c(F)cccc1Nc1nc(Nc2cc3c(cc2OC)CCN3C(=O)CN(C)C)nc2[nH]ccc12 [GSK1838705],Kinases covered,ALK,ALK
CCS(=O)(=O)c1ccc(OC)c(Nc2ncc(-c3cccc(OC)c3)o2)c1 [GW580509X],Percent Control,YSK1,81%
same,Percent Control,YSK4,96%
same,Percent Control,ZAK,100%
same,Percent Control,ZAP70,100%
same,Percent Control,p38-alpha,100%
same,Percent Control,p38-beta,100%
same,Percent Control,p38-delta,100%
same,Percent Control,p38-gamma,100%
COc1cccc(-n2ncc3c(N/N=C/c4ccncc4)ncnc32)c1 [GW784752X],Percent Control,YSK1,90%
same,Percent Control,YSK4,21%
same,Percent Control,ZAK,39%
same,Percent Control,ZAP70,98%
same,Percent Control,p38-alpha,100%
same,Percent Control,p38-beta,100%
same,Percent Control,p38-delta,100%
same,Percent Control,p38-gamma,100%
NS(=O)(=O)c1ccc(Nc2ncc(-c3ccccc3)o2)cc1 [GW572399X],Percent Control,YSK1,54%
same,Percent Control,YSK4,30%
same,Percent Control,ZAK,100%
same,Percent Control,ZAP70,100%
same,Percent Control,p38-alpha,100%
same,Percent Control,p38-beta,100%
same,Percent Control,p38-delta,100%
same,Percent Control,p38-gamma,100%
NS(=O)(=O)c1ccc(N/N=C2\C(=O)Nc3ccc(-c4cnco4)cc32)cc1 [GW276655],Percent Control,YSK1,59%
same,Percent Control,YSK4,1.9%
same,Percent Control,ZAK,80%
same,Percent Control,ZAP70,88%
same,Percent Control,p38-alpha,100%
same,Percent Control,p38-beta,100%
same,Percent Control,p38-delta,99%
same,Percent Control,p38-gamma,66%
O=C1Nc2ccc(C(=O)c3ccco3)cc2C1=Cc1cc(Cl)c(O)c(Cl)c1 [GW406108X],Percent Control,YSK1,85%
same,Percent Control,YSK4,20%
same,Percent Control,ZAK,100%
same,Percent Control,ZAP70,100%
same,Percent Control,p38-alpha,93%
same,Percent Control,p38-beta,100%
same,Percent Control,p38-delta,100%
same,Percent Control,p38-gamma,44%
COc1cc2ncn(-c3cc(O[C@H](C)c4ccccc4Cl)c(C(N)=O)s3)c2cc1OC [GSK237701A],Percent Control,YSK1,78%
same,Percent Control,YSK4,5.6%
same,Percent Control,ZAK,100%
same,Percent Control,ZAP70,93%
same,Percent Control,p38-alpha,100%
same,Percent Control,p38-beta,100%
same,Percent Control,p38-delta,100%
same,Percent Control,p38-gamma,100%
Cl.O=C(O[C@H]1CN[C@H](C#Cc2cc3ncnc(Nc4ccc5c(cnn5Cc5ccccc5)c4)c3s2)C1)N1CCOCC1 [GSK200398A],Percent Control,YSK1,79%
same,Percent Control,YSK4,83%
same,Percent Control,ZAK,82%
same,Percent Control,ZAP70,89%
same,Percent Control,p38-alpha,100%
same,Percent Control,p38-beta,100%
same,Percent Control,p38-delta,100%
same,Percent Control,p38-gamma,100%
O=C(Nc1n[nH]c2nc(-c3ccc(O)cc3)c(Br)cc12)C1CC1 [SB-725317],Percent Control,YSK1,79%
same,Percent Control,YSK4,4.3%
same,Percent Control,ZAK,100%
same,Percent Control,ZAP70,100%
same,Percent Control,p38-alpha,100%
same,Percent Control,p38-beta,74%
same,Percent Control,p38-delta,100%
same,Percent Control,p38-gamma,81%
Cc1cc(O)cc(C)c1/C=C/c1cncc(C(N)=O)c1 [GW435821X],Percent Control,YSK1,95%
same,Percent Control,YSK4,84%
same,Percent Control,ZAK,87%
same,Percent Control,ZAP70,96%
same,Percent Control,p38-alpha,100%
same,Percent Control,p38-beta,100%
same,Percent Control,p38-delta,100%
same,Percent Control,p38-gamma,100%
CCS(=O)(=O)c1ccc(OC)c(Nc2ncc(-c3cccc(F)c3)o2)c1 [GW621970X],Percent Control,YSK1,79%
same,Percent Control,YSK4,90%
same,Percent Control,ZAK,82%
same,Percent Control,ZAP70,86%
same,Percent Control,p38-alpha,100%
same,Percent Control,p38-beta,100%
same,Percent Control,p38-delta,100%
same,Percent Control,p38-gamma,100%
COc1cc(/C=N/Nc2ncnc3[nH]ncc23)ccc1O [GW578748X],Percent Control,YSK1,70%
same,Percent Control,YSK4,3.2%
same,Percent Control,ZAK,59%
same,Percent Control,ZAP70,76%
same,Percent Control,p38-alpha,100%
same,Percent Control,p38-beta,100%
same,Percent Control,p38-delta,100%
same,Percent Control,p38-gamma,69%
NS(=O)(=O)c1ccc(N/N=C2\C(=O)Nc3ccc(Cl)cc32)cc1 [GW280670X],Percent Control,YSK1,80%
same,Percent Control,YSK4,31%
same,Percent Control,ZAK,100%
same,Percent Control,ZAP70,100%
same,Percent Control,p38-alpha,100%
same,Percent Control,p38-beta,100%
same,Percent Control,p38-delta,100%
same,Percent Control,p38-gamma,100%
COc1cc(C=NNc2ncnc3c2cnn3-c2ccccc2)ccc1O [GW513184X],Percent Control,YSK1,97%
same,Percent Control,YSK4,3.1%
same,Percent Control,ZAK,48%
same,Percent Control,ZAP70,99%
same,Percent Control,p38-alpha,100%
same,Percent Control,p38-beta,88%
same,Percent Control,p38-delta,88%
same,Percent Control,p38-gamma,97%
COc1ccc2c(-c3ccnc(Nc4cccc(OC(F)(F)F)c4)n3)cnn2n1 [GW810372X],Percent Control,YSK1,85%
same,Percent Control,YSK4,39%
same,Percent Control,ZAK,69%
same,Percent Control,ZAP70,86%
same,Percent Control,p38-alpha,100%
same,Percent Control,p38-beta,100%
same,Percent Control,p38-delta,100%
same,Percent Control,p38-gamma,77%
COc1cc(N2CCN(C(C)C)CC2)ccc1Nc1nc(Nc2ccc(F)cc2C(=O)NC[C@@H](O)CO)c2cc[nH]c2n1 [GSK1392956A],Percent Control,YSK1,89%
same,Percent Control,YSK4,34%
same,Percent Control,ZAK,93%
same,Percent Control,ZAP70,86%
same,Percent Control,p38-alpha,100%
same,Percent Control,p38-beta,100%
same,Percent Control,p38-delta,100%
same,Percent Control,p38-gamma,91%
CC(C)COC(=O)c1ccc2c(c1)/C(=C/Nc1ccc(S(N)(=O)=O)cc1)C(=O)N2 [GW416981X],Percent Control,YSK1,65%
same,Percent Control,YSK4,11%
same,Percent Control,ZAK,100%
same,Percent Control,ZAP70,100%
same,Percent Control,p38-alpha,100%
same,Percent Control,p38-beta,100%
same,Percent Control,p38-delta,100%
same,Percent Control,p38-gamma,100%
COc1ccc2cc(-c3c(-c4ccncc4)nc(-c4ccc(S(C)(=O)=O)cc4C)n3C)ccc2c1 [SB-633825],Percent Control,YSK1,100%
same,Percent Control,YSK4,66%
same,Percent Control,ZAK,89%
same,Percent Control,ZAP70,84%
same,Percent Control,p38-alpha,100%
same,Percent Control,p38-beta,79%
same,Percent Control,p38-delta,83%
same,Percent Control,p38-gamma,100%
